Assay results published in PubChem BioAssay AID1159580 (chemical genetic matrix, 2015).
The campaign covered roughly 5,500 compounds. About 2,000 (36%) were called active. Inconclusive results (about 18%) are left out. Cut-off read from the data, not from the text of the source: active = normalized growth mostly below about 0.91 (no sharp cut-off); inconclusive = no clear call, values can overlap the other calls; inactive = mostly above about 0.92. The list shows a part of the results.

Assay: chemical genetic growth profiling, strain panel (AID 1159580);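 note: tested at 20 µM; growth read once vehicle control cultures reached saturation at 30 °C; 1 = growth at the plate median or of vehicle wells; lower values mean less growth of the strain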
Settings: growth OD

Measured: normalized growth

C[C@]12C=CC(=O)C=C1CCC1C3C[C@@H](O)[C@](O)(C(=O)CO)[C@@]3(C)C[C@H](O)[C@@]12F (some centres undefined)
inactive: S. cerevisiae deletion strains, locus YJR066W, strain TOR1, hits give low values 0.952 | S. cerevisiae deletion strains, locus YJR075W, strain HOC1, hits give low values 1.01 | S. cerevisiae deletion strains, locus YKL009W, strain mrt4, hits give low values 0.983 | S. cerevisiae deletion strains, locus YKL068W, hits give low values 0.992 | S. cerevisiae deletion strains, locus YKL085W, strain MDH1 (second series), hits give low values 0.983 | S. cerevisiae deletion strains, locus YKL085W, strain MDH1, hits give low values 0.983 | S. cerevisiae deletion strains, locus YKL160W, strain elf1, hits give low values 0.957 | S. cerevisiae deletion strains, locus YKL190W, strain CNB1, hits give low values 1 | S. cerevisiae deletion strains, locus YKR001C, strain vps1, hits give low values 0.944 | S. cerevisiae deletion strains, locus YKR026C, strain gcn3, hits give low values 0.985 | S. cerevisiae deletion strains, locus YKR091W, strain srl3, hits give low values 0.985 | S. cerevisiae deletion strains, locus YLL001W, strain dnm1, hits give low values 1.01 | S. cerevisiae deletion strains, locus YLL026W, hits give low values 0.964 | S. cerevisiae deletion strains, locus YLL041C, strain sdh2, hits give low values 0.985 | S. cerevisiae deletion strains, locus YLR027C, strain aat2, hits give low values 0.998 | S. cerevisiae deletion strains, locus YLR039C, strain RIC1, hits give low values 1.01 | S. cerevisiae deletion strains, locus YLR058C, strain SHM2, hits give low values 1.01 | S. cerevisiae deletion strains, locus YLR102C, strain apc9, hits give low values 0.981 | S. cerevisiae deletion strains, locus YLR113W, strain HOG1, hits give low values 1.01 | S. cerevisiae deletion strains, locus YLR221C, strain rsa3, hits give low values 1.01 | S. cerevisiae deletion strains, locus YLR258W, strain gsy2, hits give low values 0.983 | S. cerevisiae deletion strains, locus YLR262C, strain YPT6 (second series), hits give low values 0.996 | S. cerevisiae deletion strains, locus YLR262C, strain YPT6, hits give low values 1.02 | S. cerevisiae deletion strains, locus YLR268W, strain sec22, hits give low values 0.953 | S. cerevisiae deletion strains, locus YLR320W, strain mms22, hits give low values 0.98 | S. cerevisiae deletion strains, locus YLR330W, strain CHS5, hits give low values 1.01 | S. cerevisiae deletion strains, locus YLR342W, strain FKS1 (second series), hits give low values 1 | S. cerevisiae deletion strains, locus YLR342W, strain FKS1, hits give low values 0.982 | S. cerevisiae deletion strains, locus YLR357W, strain rsc2, hits give low values 0.941 | S. cerevisiae deletion strains, locus YLR370C, strain arc18, hits give low values 0.991 | S. cerevisiae deletion strains, locus YLR371W, strain rom2, hits give low values 0.987 | S. cerevisiae deletion strains, locus YLR384C, strain iki3, hits give low values 0.993 | S. cerevisiae deletion strains, locus YLR418C, strain cdc73, hits give low values 0.968 | S. cerevisiae deletion strains, locus YML016C, strain PPZ1, hits give low values 1.01 | S. cerevisiae deletion strains, locus YML032C, strain rad52, hits give low values 0.974 | S. cerevisiae deletion strains, locus YML120C, strain ndi1, hits give low values 0.99 | S. cerevisiae deletion strains, locus YML124C, strain tub3, hits give low values 0.981 | S. cerevisiae deletion strains, locus YMR058W, strain fet3, hits give low values 1.04 | S. cerevisiae deletion strains, locus YMR078C, strain ctf18, hits give low values 0.989 | S. cerevisiae deletion strains, locus YMR125W, strain sto1, hits give low values 0.942 | S. cerevisiae deletion strains, locus YMR129W, hits give low values 0.988 | S. cerevisiae deletion strains, locus YMR205C, strain PFK2, hits give low values 0.958 | S. cerevisiae deletion strains, locus YMR223W, strain ubp8, hits give low values 0.991 | S. cerevisiae deletion strains, locus YMR231W, strain pep5, hits give low values 0.989 | S. cerevisiae deletion strains, locus YMR263W, strain SAP30, hits give low values 1.01 | S. cerevisiae deletion strains, locus YMR307W, strain GAS1, hits give low values 0.991 | S. cerevisiae deletion strains, locus YNL067W, strain RPL9B, hits give low values 1.01 | S. cerevisiae deletion strains, locus YNL071W, strain lat1, hits give low values 0.983 | S. cerevisiae deletion strains, locus YNL183C, strain NPR1, hits give low values 0.961 | S. cerevisiae deletion strains, locus YNL209W, strain ssb2, hits give low values 0.978 | S. cerevisiae deletion strains, locus YNL233W, strain BNI4, hits give low values 1.01 | S. cerevisiae deletion strains, locus YNL248C, strain rpa49, hits give low values 0.925 | S. cerevisiae deletion strains, locus YNL250W, strain rad50, hits give low values 0.985 | S. cerevisiae deletion strains, locus YNL271C, strain bni1, hits give low values 0.971 | S. cerevisiae deletion strains, locus YNL298W, strain CLA4, hits give low values 0.98 | S. cerevisiae deletion strains, locus YNL307C, strain MCK1, hits give low values 0.975 | S. cerevisiae deletion strains, locus YNL322C, strain KRE1 (second series), hits give low values 0.944 | S. cerevisiae deletion strains, locus YNR049C, strain mso1, hits give low values 0.985 | S. cerevisiae deletion strains, locus YNR052C, strain pop2, hits give low values 0.988 | S. cerevisiae deletion strains, locus YOL006C, strain TOP1, hits give low values 1.06 | S. cerevisiae deletion strains, locus YOL012C, strain htz1 1.1 | S. cerevisiae deletion strains, locus YOL147C, strain pex11, hits give low values 0.975 | S. cerevisiae deletion strains, locus YOR001W, strain rrp6, hits give low values 1.02 | S. cerevisiae deletion strains, locus YOR061W, strain CKA2, hits give low values 1.01 | S. cerevisiae deletion strains, locus YOR069W, strain VPS5, hits give low values 1.01 | S. cerevisiae deletion strains, locus YOR070C, strain gyp1, hits give low values 0.979 | S. cerevisiae deletion strains, locus YOR080W, strain dia2, hits give low values 0.987 | S. cerevisiae deletion strains, locus YOR083W, strain WHI5, hits give low values 0.901 | S. cerevisiae deletion strains, locus YOR106W, strain vam3, hits give low values 0.924 | S. cerevisiae deletion strains, locus YOR136W, strain idh2, hits give low values 0.986 | S. cerevisiae deletion strains, locus YOR144C, strain elg1, hits give low values 0.985 | S. cerevisiae deletion strains, locus YOR184W, strain ser1, hits give low values 0.974 | S. cerevisiae deletion strains, locus YOR231W, strain MKK1, hits give low values 0.983 | S. cerevisiae deletion strains, locus YOR265W, strain rbl2, hits give low values 0.969 | S. cerevisiae deletion strains, locus YOR270C, strain vph1, hits give low values 0.988 | S. cerevisiae deletion strains, locus YOR290C, strain snf2, hits give low values 0.962 | S. cerevisiae deletion strains, locus YOR316C, strain cot1, hits give low values 0.991 | S. cerevisiae deletion strains, locus YPL051W, strain arl3, hits give low values 0.967 | S. cerevisiae deletion strains, locus YPL078C, strain atp4, hits give low values 0.961 | S. cerevisiae deletion strains, locus YPL106C, strain sse1, hits give low values 0.976 | S. cerevisiae deletion strains, locus YPL240C, strain hsp82, hits give low values 0.986 | S. cerevisiae deletion strains, locus YPL241C, strain CIN2, hits give low values 1.01 | S. cerevisiae deletion strains, locus YPL256C, strain CLN2, hits give low values 0.973 | S. cerevisiae deletion strains, locus YPR119W, strain clb2, hits give low values 0.99 | S. cerevisiae deletion strains, locus YPR141C, strain kar3, hits give low values 0.993 | S. cerevisiae deletion strains, locus YPR163C, strain tif3, hits give low values 0.973 | S. cerevisiae deletion strains, locus YPR167C, strain met16, hits give low values 0.979 | S. cerevisiae deletion strains, strain wtn01, hits give low values 0.969 | S. cerevisiae strains, strain wild type, hits give low values 1.01
